Source: PubChem BioAssay (Tox21)
Results filed as inconclusive are left out. Activity calls are given as the source filed them. Calls come from the whole dose curve; as a rule, active = well fitted curve in the direction sought with a large enough effect in the repeat runs; inconclusive = weak or mixed curves; inactive = no such curve, though single readings can be large; an effect the other way counts as inactive or inconclusive.

How the values were obtained:
[1] = A CellTox Green Cytotoxicity Assay to monitor cytotoxicity in HEK293 cells - 40 hour (AID 1224871); note: nearly all actives have a fitted effect of over 45% in size
Procedure, shortened: (§1)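 Fluorescence intensity, read at 0, 8, 16, 24, 32 and 40 h of compound treatment, reflected dye binding to DNA of dead HEK293 cells; compounds (23 nL, DMSO) were added 5 h after plating cells with reagent.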

[2] = qHTS RealTime-Glo MT Cell Viability Assay in HEK293 cells - 16 hour (AID 1224872); note: top concentration of the series differs between compounds; nearly all actives have a fitted effect of over 50% in size
Procedure, shortened: (§2)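 Cells + reagent dispensed (600 cells/well, HEK293) → 5 h at 37 C/5% CO2 → 23 nL compound in DMSO pinned → 40 h at 37 C → luminescence read at 0, 8, 16, 24, 32, 40 h.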

[3] = qHTS RealTime-Glo MT Cell Viability Assay in HepG2 cells - 8 hour (AID 1224873); note: nearly all actives have a fitted effect of over 55% in size
Procedure, shortened: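 Real-time viability: cells seeded at 600 per well together with NanoLuc and cell-permeant prosubstrate, compounds added after 5 h incubation. Luminescence tracked at 0, 8, 16, 24, 32 and 40 h of exposure.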

[4] = qHTS RealTime-Glo MT Cell Viability Assay in HEK293 cells - 40 hour (AID 1224874); settings: RealTime-Glo luminescence; max response: hits give low values; note: nearly all actives have a fitted effect of over 50% in size; note: potency is the fitted concentration of half-maximal effect
Procedure, shortened: (§3)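 Viable HEK293 cells reduce a cell-permeant prosubstrate; the product diffuses out and is consumed by NanoLuc in the medium to give light. Compounds went in after a 5 h incubation and plates were read over the treatment course.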

[5] = A CellTox Green Cytotoxicity Assay to monitor cytotoxicity in HEK293 cells - 24 hour (AID 1224875); note: series mostly up to about 77 µM; nearly all actives have a fitted effect of over 45% in size
Procedure, shortened: as §1

[6] = A CellTox Green Cytotoxicity Assay to monitor cytotoxicity in HepG2 cells - 16 hour (AID 1224876); note: nearly all actives have a fitted effect of over 45% in size; note: potency is the fitted concentration of half-maximal effect
Procedure, shortened: (§4)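 Using 1536-well format, dye-containing HepG2 suspension was seeded, allowed 5 h at 37 C/5% CO2, dosed by pintool with compounds, positive and negative controls, and imaged for fluorescence across 40 h.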

[7] = qHTS RealTime-Glo MT Cell Viability Assay in HepG2 cells - 32 hour (AID 1224877); note: nearly all actives have a fitted effect of over 55% in size
Procedure, shortened: (§5)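 Real-time, nonlytic viability: 600 HepG2 cells/well mixed with NanoLuc enzyme plus prosubstrate; 5 h settle, compound (DMSO) added by pintool; luminescence monitored over 40 h at 37 C.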

[8] = A CellTox Green Cytotoxicity Assay to monitor cytotoxicity in HepG2 cells - 24 hour (AID 1224878); note: nearly all actives have a fitted effect of over 45% in size; note: potency is the fitted concentration of half-maximal effect
Procedure, shortened: as §4

[9] = A CellTox Green Cytotoxicity Assay to monitor cytotoxicity in HEK293 cells - 32 hour (AID 1224881); note: nearly all actives have a fitted effect of over 40% in size
Procedure, shortened: as §1

[10] = A CellTox Green Cytotoxicity Assay to monitor cytotoxicity in HepG2 cells - 32 hour (AID 1224883); note: nearly all actives have a fitted effect of over 50% in size; note: potency is the fitted concentration of half-maximal effect
Procedure, shortened: as §4

[11] = A CellTox Green Cytotoxicity Assay to monitor cytotoxicity in HEK293 cells - 8 hour (AID 1224884); note: nearly all actives have a fitted effect of over 35% in size
Procedure, shortened: as §1

[12] = qHTS RealTime-Glo MT Cell Viability Assay in HepG2 cells - 16 hour (AID 1224885); note: nearly all actives have a fitted effect of over 50% in size
Procedure, shortened: as §5

[13] = qHTS RealTime-Glo MT Cell Viability Assay in HEK293 cells - 8 hour (AID 1224887); note: nearly all actives have a fitted effect of over 50% in size; note: potency is the fitted concentration of half-maximal effect
Procedure, shortened: as §3

[14] = A CellTox Green Cytotoxicity Assay to monitor cytotoxicity in HEK293 cells - 16 hour (AID 1224888); note: nearly all actives have a fitted effect of over 35% in size
Procedure, shortened: as §1

[15] = qHTS RealTime-Glo MT Cell Viability Assay in HepG2 cells - 0 hour (AID 1224889); note: nearly all actives have a fitted effect of over 50% in size
Procedure, shortened: as §5

[16] = A CellTox Green Cytotoxicity Assay to monitor cytotoxicity in HepG2 cells - 0 hour (AID 1224882); note: nearly all actives have a fitted effect of over 35% in size
Procedure, shortened: as §4

[17] = qHTS RealTime-Glo MT Cell Viability Assay in HEK293 cells - 24 hour (AID 1224886); note: nearly all actives have a fitted effect of over 50% in size; note: potency is the fitted concentration of half-maximal effect
Procedure, shortened: as §2

[18] = A CellTox Green Cytotoxicity Assay to monitor cytotoxicity in HepG2 cells - 40 hour (AID 1224879); note: nearly all actives have a fitted effect of over 40% in size; note: potency is the fitted concentration of half-maximal effect
Procedure, shortened: as §4

[19] = qHTS RealTime-Glo MT Cell Viability Assay in HEK293 cells - 0 hour (AID 1224880)
Procedure, shortened: as §3
% is set by controls: 0 for no effect and ±100 for the full control effect.

CC(C)C/C=C(\C=O)c1ccccc1
inactive: Potency [1] | Potency [2] | outcome [3] | max response [4] 10% | Potency [5] | Potency [6] | Potency [7] | Potency [8] | Potency [9] | Potency [10] | Potency [11] | outcome [12] | Potency [13] | Potency [14] | Potency [15]

CC1(COc2ccc(CC3SC(=O)NC3=O)cc2)CCCCC1 (stereo unspecified)
inactive: Potency [1] | Potency [2] | outcome [3] | max response [4] 1.6% | Potency [6] | Potency [7] | Potency [8] | Potency [16] | Potency [10] | Potency [11] | outcome [12] | Potency [17] | Potency [13] | Potency [14] | Potency [15]

Nc1ccc(-c2ccc(F)cc2)cc1
inactive: Potency [1] | outcome [3] | max response [4] -22.4% | Potency [5] | Potency [6] | Potency [7] | Potency [8] | Potency [18] | Potency [19] | Potency [9] | Potency [16] | Potency [10] | Potency [11] | Potency [17] | Potency [14] | Potency [15]

Cc1ccc(NC(=O)c2ccc(CN3CCN(C)CC3)cc2)cc1Nc1nccc(-c2cccnc2)n1
active: Potency [4] 21.3 µM | Potency [17] 21.3 µM
inactive: Potency [1] | outcome [3] | Potency [5] | Potency [6] | Potency [7] | Potency [8] | Potency [19] | Potency [9] | Potency [11] | Potency [14] | Potency [15]

COc1ccc(/C=C/c2cc(OC)cc(=O)o2)cc1
inactive: Potency [1] | Potency [5] | Potency [6] | Potency [7] | Potency [8] | Potency [18] | Potency [19] | Potency [9] | Potency [16] | Potency [10] | Potency [11] | outcome [12] | Potency [13] | Potency [14]
active: Potency [4] 8.92 µM

Oc1ccc(Oc2ccccc2)cc1
active: Potency [4] 14.7 µM | Potency [8] 36.9 µM | Potency [18] 36.9 µM | Potency [10] 36.9 µM | Potency [17] 16.5 µM | Potency [13] 16.5 µM
inactive: outcome [3] | Potency [5] | Potency [7] | Potency [16] | Potency [11] | outcome [12] | Potency [14] | Potency [15]

CC(=O)Nc1ccn(C2COC(COC(=O)c3ccccc3)O2)c(=O)n1 (stereo unspecified)
inactive: outcome [3] | max response [4] 3.96% | Potency [5] | Potency [6] | Potency [7] | Potency [8] | Potency [18] | Potency [19] | Potency [9] | Potency [16] | Potency [10] | Potency [11] | outcome [12] | Potency [13] | Potency [14] | Potency [15]

CC(=O)c1ccc(Cl)c(Cl)c1Cl
inactive: Potency [2] | outcome [3] | max response [4] -19.2% | Potency [6] | Potency [7] | Potency [8] | Potency [18] | Potency [19] | Potency [16] | Potency [10] | Potency [11] | outcome [12] | Potency [17] | Potency [13] | Potency [14] | Potency [15]

O=C(c1ccco1)N1CCNCC1
inactive: Potency [1] | Potency [2] | outcome [3] | Potency [5] | Potency [6] | Potency [7] | Potency [8] | Potency [9] | Potency [10] | Potency [11] | outcome [12] | Potency [17] | Potency [13] | Potency [14] | Potency [15]

O=C(Cl)c1ccc(F)c(Cl)c1
inactive: Potency [1] | outcome [3] | max response [4] 35.2% | Potency [5] | Potency [6] | Potency [7] | Potency [8] | Potency [19] | Potency [16] | Potency [10] | outcome [12] | Potency [14] | Potency [15]

C[C@H](CN1CCCC1)C(=O)c1ccc(C(F)(F)F)cc1
inactive: outcome [3] | Potency [19] | Potency [16] | Potency [11] | Potency [14] | Potency [15]
active: Potency [6] 21.3 µM | Potency [8] 21.3 µM | Potency [18] 21.3 µM | Potency [10] 21.3 µM

CCCC1CCOC(C)S1 (stereo unspecified)
inactive: Potency [1] | Potency [2] | outcome [3] | max response [4] 4.04% | Potency [5] | Potency [6] | Potency [7] | Potency [8] | Potency [18] | Potency [19] | Potency [9] | Potency [10] | Potency [11] | outcome [12] | Potency [17] | Potency [13] | Potency [14] | Potency [15]

CC1(C)[C@@H]2CC[C@]3(C2)[C@@H]1C(=O)CCC3(C)C
inactive: Potency [1] | outcome [3] | max response [4] 3.71% | Potency [5] | Potency [6] | Potency [7] | Potency [8] | Potency [18] | Potency [19] | Potency [9] | Potency [16] | Potency [10] | Potency [11] | Potency [13] | Potency [15]
